# PubChem BioAssay (NCI)
# Values joined by “and” are separate entries in the source; they are usually repeats but may differ in a detail not shown here. Identical values can stand only once. About 83,000 compounds went through this panel and 20% of them were active in at least one assay; those are over-represented in the sample as a whole.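 Growth was measured after 48 h exposure to one concentration of compound in 96-well plates. Values under 10 count as active.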 Values without a mark were called inactive. Active and inactive are the calls of the source.
# System: HCT-15 colon
# Assay: NCI-60 one-dose screen, 48 h (100 = growth as untreated, 0 = no growth, -100 = all killed)
# Conditions: 10 µM unless noted
row,SMILES,growth
1,O=C1/C(=C/c2cccc3c2OCO3)Cc2c(F)cc(Br)cc21,102%
2,CC(C)(C)C(=O)C1CC(C#N)=C2C=Cc3c(ccc4ccccc34)N21 (centres undefined),88.3%
3,Cc1ccc(C(=O)Nc2cc(-c3ccncc3)cc(C(F)(F)F)c2)cc1C#Cc1cnc2cccnn12,40.5%
4,CCOc1ccc(-c2cc(-c3cc(C(C)C)c(O)cc3C)nn2-c2ccc(S(N)(=O)=O)cc2)cc1,4.81% (active)
5,N#Cc1ccc(C(=O)CSc2nc3c(c(Nc4ccc(S(N)(=O)=O)cc4)n2)CCC3)cc1,49.9%
6,COc1ccc2c(c1)C(Sc1ccc(Cl)cc1)c1c(nc(N)c(C#N)c1N)O2 (centres undefined),58.9%
7,Fc1ccccc1CNc1nc(SCCN2CCOCC2)nc2c1cnn2CC(Cl)c1ccc(Br)cc1 (centres undefined),-53.3% (active)
8,COc1ccc(-c2nnc3c(/C=C/c4ccc(Br)cc4)nc4ccccc4n23)cc1,-60.7% (active)
9,Cc1nn(-c2ccccc2)c2ncn(CC(=O)N/N=C/c3ccccc3O)c(=O)c12,20.8%
10,CCOC(=O)c1ccc(NC(=S)NC(=O)c2cccc(NC(=O)c3ccc(C)cc3)c2)cc1,75.3%
11,COc1cc(/C=C/C(=O)c2cnn(-c3cc(=O)[nH]c4ccc(Cl)cc34)c2C)cc(OC)c1OC,-40.2% (active)
12,Cc1[nH]nc2ccc3nc(-c4cnn(CCO)c4)c4c(c3c12)CCCC4,23.3%
13,CCC1(OC(=O)c2ccccc2SSCCOC(=O)CCCCC2SCC3NC(=O)NC32)C(=O)OCc2c1cc1n(c2=O)Cc2cc3ccccc3nc2-1 (centres undefined),64.7%
14,CN(C)c1nc(NCCNS(=O)(=O)c2ccc(C(=O)/C=C/c3ccc(Cl)cc3)cc2)nc(N2CCOCC2)n1,-53% (active)
15,C[C@@H]1CN(c2ccc3ncc(C#Cc4cncc(C(=O)Nc5ccc(CN6CCN(C)CC6)c(C(F)(F)F)c5)c4)n3n2)C[C@@H](C)O1,-91% (active)
16,O=C1Nc2ccccc2/C1=C\c1ccc(OCC(=O)c2ccc(Br)cc2)cc1,45.4%
17,COc1ccc(NC(=O)NN2C(=O)c3ccccc3N(C)C2c2ccc(OC)cc2)cc1 (centres undefined),103%
18,COc1ccc2c(c1)N=c1c-2cc2c(O)[nH]c(=S)n2c1=O,27.3%
19,CCC(=O)c1c2c(c3ccc4c5ccccc5ccc4n13)C(=O)c1ccccc1C2=O,66.8%
20,CC1=C(C(=O)Nc2ccccc2)C(c2cccc(Cl)c2Cl)n2c(nc3ccccc32)N1 (centres undefined),35.5%
21,COc1cc(/C=N/NC(=O)c2ccc(OCc3nc4ccc(C)cc4[nH]3)cc2)cc(OC)c1OC,38.9%
22,Cc1ccc(C2CC(c3ccc(NC(=S)Nc4ccccc4)cc3)=NN2c2ccc(S(N)(=O)=O)cc2)cc1 (centres undefined),4.26% (active)
23,Nc1cc2ccccc2c(=O)n1NC(=O)c1ccc(Br)cc1,99.4%
24,COc1cc(C2CC(c3ccc(S(=O)(=O)NCCNc4nc(N(C)C)nc(N5CCOCC5)n4)cc3)=Nc3c(N)nc(N)nc3N2)cc(OC)c1OC (centres undefined),93.8%
25,Cn1cc(-c2cc(N)n3nc(-c4c[nH]c5ccccc45)cc3n2)c2ccccc21,-68.5% (active)
26,COc1ccc2[nH]c(=O)c(CSc3ccccc3Nc3nccc(-c4ccc(C(F)(F)F)cc4)n3)cc2c1,12.9%

# System: HT29 colon
# Assay: as above
# Conditions: 10 µM unless noted
row,SMILES,growth
1,CCc1ccccc1-c1nc(CN[C@@H]2C[C@@H]3C[C@H]([C@H]2C)C3(C)C)c(C)o1,-73.8% (active)
2,Cc1ccccc1Nc1nnc(-c2c[nH]c3ccccc23)o1,2.95% (active)
3,Cc1ccc(/C=C/C(=O)c2ccc(S(=O)(=O)NCCNc3nc(N(C)C)nc(N4CCOCC4)n3)cc2)cc1,37.3%
4,COC(=O)c1c(C(=O)OC)c2ccc3c4ccccc4ccc3n2c1C(=O)C(C)Br (centres undefined),24%
5,COc1cc(CNC(=O)C[C@H](C)CCC=C(C)C)ccc1OCc1cn(-c2ccc(Cl)cc2Cl)nn1,82.3%
6,Cc1cc(C(NC(=O)C2CC3(CC(Nc4cccc5c4C(=O)N(C4CCC(=O)NC4=O)C5=O)C3)C2)c2ccc3c(c2)OC(F)(F)O3)c(O)c2ncccc12 (centres undefined),29.1%
7,O=C(CSc1nnc(-c2ccc(-c3nc4ccc(Cl)cc4[nH]3)cc2)o1)Nc1ccc(Br)cc1,28.6%
8,COc1ccc(-c2nc3ccccc3n2CC(=O)N=Nc2c(O)[nH]c3ccc(OC)cc23)cc1,0.298% (active)
9,Nc1cccc(-n2c(COc3ccc(I)cc3)nc3ccccc32)c1,78.7% and 114%
10,COC(=O)c1cc(C(=O)C(Br)Br)n2c1ccc1c3ccccc3ccc12,63.1%
11,O=C(NN1C(=O)/C(=C/C=C/c2ccc([N+](=O)[O-])o2)SC1=S)c1ccc([N+](=O)[O-])cc1,-80.3% (active)
12,Cc1ccc2nc(NC(=O)Nc3cccc(Cl)c3)sc2c1,104%
13,O=C1/C(=C/c2cccc3c2OCO3)Cc2c(F)cc(Br)cc21,118%
14,CC(C)(C)C(=O)C1CC(C#N)=C2C=Cc3c(ccc4ccccc34)N21 (centres undefined),90.4%
15,Cc1ccc(C(=O)Nc2cc(-c3ccncc3)cc(C(F)(F)F)c2)cc1C#Cc1cnc2cccnn12,26.9%
16,CCOc1ccc(-c2cc(-c3cc(C(C)C)c(O)cc3C)nn2-c2ccc(S(N)(=O)=O)cc2)cc1,98.5%
17,N#Cc1ccc(C(=O)CSc2nc3c(c(Nc4ccc(S(N)(=O)=O)cc4)n2)CCC3)cc1,55.8%
18,COc1ccc2c(c1)C(Sc1ccc(Cl)cc1)c1c(nc(N)c(C#N)c1N)O2 (centres undefined),75.2%
19,Fc1ccccc1CNc1nc(SCCN2CCOCC2)nc2c1cnn2CC(Cl)c1ccc(Br)cc1 (centres undefined),-33.6% (active)

row,SMILES,growth
1,COc1ccc(-c2nnc3c(/C=C/c4ccc(Br)cc4)nc4ccccc4n23)cc1,-34.1% (active)
2,Cc1nn(-c2ccccc2)c2ncn(CC(=O)N/N=C/c3ccccc3O)c(=O)c12,28.2%
3,CCOC(=O)c1ccc(NC(=S)NC(=O)c2cccc(NC(=O)c3ccc(C)cc3)c2)cc1,82.5%
4,COc1cc(/C=C/C(=O)c2cnn(-c3cc(=O)[nH]c4ccc(Cl)cc34)c2C)cc(OC)c1OC,-71.9% (active)
5,Cc1[nH]nc2ccc3nc(-c4cnn(CCO)c4)c4c(c3c12)CCCC4,31.3%
6,CCC1(OC(=O)c2ccccc2SSCCOC(=O)CCCCC2SCC3NC(=O)NC32)C(=O)OCc2c1cc1n(c2=O)Cc2cc3ccccc3nc2-1 (centres undefined),67.8%
7,CN(C)c1nc(NCCNS(=O)(=O)c2ccc(C(=O)/C=C/c3ccc(Cl)cc3)cc2)nc(N2CCOCC2)n1,-80.6% (active)
8,C[C@@H]1CN(c2ccc3ncc(C#Cc4cncc(C(=O)Nc5ccc(CN6CCN(C)CC6)c(C(F)(F)F)c5)c4)n3n2)C[C@@H](C)O1,-60.5% (active)
9,O=C1Nc2ccccc2/C1=C\c1ccc(OCC(=O)c2ccc(Br)cc2)cc1,82.7%
10,COc1ccc(NC(=O)NN2C(=O)c3ccccc3N(C)C2c2ccc(OC)cc2)cc1 (centres undefined),109%
11,COc1ccc2c(c1)N=c1c-2cc2c(O)[nH]c(=S)n2c1=O,12.3%
12,CCC(=O)c1c2c(c3ccc4c5ccccc5ccc4n13)C(=O)c1ccccc1C2=O,94.2%
13,CC1=C(C(=O)Nc2ccccc2)C(c2cccc(Cl)c2Cl)n2c(nc3ccccc32)N1 (centres undefined),22.1%
14,COc1cc(/C=N/NC(=O)c2ccc(OCc3nc4ccc(C)cc4[nH]3)cc2)cc(OC)c1OC,18.9%
15,Cc1ccc(C2CC(c3ccc(NC(=S)Nc4ccccc4)cc3)=NN2c2ccc(S(N)(=O)=O)cc2)cc1 (centres undefined),1.32% (active)
16,Nc1cc2ccccc2c(=O)n1NC(=O)c1ccc(Br)cc1,118%
17,COc1cc(C2CC(c3ccc(S(=O)(=O)NCCNc4nc(N(C)C)nc(N5CCOCC5)n4)cc3)=Nc3c(N)nc(N)nc3N2)cc(OC)c1OC (centres undefined),99.8%
18,Cn1cc(-c2cc(N)n3nc(-c4c[nH]c5ccccc45)cc3n2)c2ccccc21,-68.2% (active)
19,COc1ccc2[nH]c(=O)c(CSc3ccccc3Nc3nccc(-c4ccc(C(F)(F)F)cc4)n3)cc2c1,4.71% (active)
